What all share (assay): NCI-60 one-dose screen, 48 h (100 = growth as untreated, 0 = no growth, -100 = all killed)
Common to all, as to details: 10 µM unless noted

For assay [1], the system named is NCI-H23 lung.
In assay [2] the test system is NCI-H226 lung.
The test system of assay [3] is NCI-H322M lung.
Assay [4] has as its system HOP-62 NSCLC.
Assay [5] has as its system NCI-H460 lung.
For assay [6], the system named is HOP-92 NSCLC.
Assay [7] deals with NCI-H522 lung.
Assay [8] relates to A549/ATCC NSCLC.
Assay [9] concerns 786-0 renal.
In assay [10] the test system is COLO 205 colon.
Assay [11] relates to DU-145 prostate.
The test system of assay [12] is K-562 leukemia.
In assay [13] the test system is MALME-3M melanoma.
In assay [14] the test system is MDA-MB-231 breast.
The test system of assay [15] is RXF 393 renal.
Assay [16] has as its system SF-268 CNS.
Assay [17] has as its system SF-295 CNS.
Assay [18] has as its system SF-539 CNS.
The test system of assay [19] is UACC-257 melanoma.
The test system of assay [20] is M14 melanoma.

We go through seven molecules from PubChem BioAssay (NCI).

This is part of a sample that, as a whole, favours compounds with a hit. Of some 83,000 tested, about 20% had one in any assay.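 Cell lines were cultured in 96-well plates, exposed to a single compound concentration, and assessed for percent growth 48 hours later.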 A number with no mark means an inactive call. Active and inactive are the calls of the source. The calls were made as follows: active = growth percent below 10; inactive = the rest.

Turning to `COc1ccc(-c2nnc(SCC(=O)Nc3ccc(C(=O)/C=C/c4ccc(OC)c(OC)c4)cc3)o2)cc1`, the growth in [1] is 91.9%; in assay [2] it was 86.2%; in assay [3], 94.6%; in assay [4], 73.6%; in [5] it was 95.1%; in [6] it was 81.3%. Besides, the growth in assay [7] is 68.4%; in assay [8], 77.7%; in assay [9], 106%; in assay [10] it was 102%; in assay [11], 93.7%; in assay [12] it was 61.7%. Also, the growth in assay [13] was 100%; in assay [14], 96.6%; in [15] it was 104%; in assay [16] it was 98.2%; in [17] it was 96.5%; in assay [18] it was 96%. Besides, the growth was 73.7% in assay [19] and 105% in assay [20].
`CNC(=O)NN`: the growth was 98.2% in assay [1]; 103% in assay [2]; 103% in assay [3]; 94.7% in assay [4]; 105% in assay [5]; 82.5% in assay [6]. Also, the growth is 104% in [7]; 98.9% in assay [8]; 107% in assay [9]; 94.5% in assay [10]; 103% in assay [11]; 109% in [12]. For the same molecule, the growth in [13] is 93.7%; in assay [14], 108%; in assay [15], 108%; in [16], 111%; in assay [17] it was 99.6%; in assay [18], 97%. Besides, the growth in assay [19] is 100%; in assay [20] it was 98.1%.
For the molecule `O=c1c2ccccc2sc2c(NCCCNCCO)nc3ccccc3c12`, the growth in assay [1] is 50%; in [2], 44.4%; in assay [3], 65.8%; in [4] it was 36.5%; in assay [5], -33.5% (active); in [6], -1.63% (active). For the same molecule, the growth in assay [7] was 20.9%; in assay [8], 25.9%; in [9], 41.3%; in [10], -78.9% (active); in [11], 16.5%; in assay [12], -39.5% (active). In addition, the growth was -55.3% (active) in [13]; -10.6% (active) in assay [14]; 14.2% in assay [15]; 37.5% in assay [16]; -3.85% (active) in assay [17]; 54.7% in assay [18]. Besides, the growth in assay [19] is 64%; in assay [20] it was -61.8% (active).
In the case of `COc1ccc2c(-c3ccc(F)cc3)c(C#N)c(=NC(C)=O)oc2c1`, the growth in assay [1] was 53.8%; in assay [2], 89.6%; in assay [3] it was 58.2%; in [4], 62.8%; in assay [5] it was 23.3%; in assay [6], 70.6%. Besides, the growth was 5.83% (active) in assay [7]; 53.4% in assay [8]; 33.4% in assay [9]; 106% in [10]; 49.6% in assay [11]; 8% (active) in assay [12]. The growth in assay [13] was 53.7%; in assay [14] it was 54.7%; in [15] it was 36%; in [16], 52.7%; in assay [17], 37.9%; in [18] it was 28.4%. In addition, the growth was 72% in assay [19] and 19.8% in assay [20].
As for `O=C1CCC(=O)N1C1CCCCC1`, the growth in assay [1] was 93%; in [2], 97.1%; in [3], 81.5%; in assay [4], 93.3%; in [5], 104%; in [6], 102%. The growth is 103% in [7]; 115% in assay [8]; 106% in [9]; 101% in assay [10]; 107% in assay [11]; 107% in [12]. The growth in assay [13] is 82.6%; in assay [14], 103%; in assay [15], 109%; in [16], 97.6%; in assay [17], 97.5%; in [18] it was 101%. The growth in assay [19] was 108%; in assay [20] it was 94.5%.
On to `COc1cc([C@@H]2c3cc4c(cc3C(OC3O[C@@H]5COC(C)O[C@H]5[C@H](O)[C@H]3O)C3COC(=O)[C@@H]32)OCO4)cc(OC)c1O` (stereo not given in full), for which the growth in assay [1] is 14.3%; in assay [2], 33.1%; in assay [3], 115%; in assay [4], -9.99% (active); in assay [5], 7.32% (active); in [6], 63.5%. The growth in [7] is 24.3%; in assay [8], 29.7%; in assay [9] it was -13.1% (active); in assay [10], 60.6%; in assay [11] it was 15.9%; in assay [12], 30.5%. Moreover, the growth in assay [13] is 40.2%; in assay [14], 78.3%; in assay [15], 28.9%; in assay [16], 23.9%; in assay [17] it was -10.4% (active); in assay [18] it was -5.44% (active). Further, the growth was 51.2% in assay [19] and 4.19% (active) in [20].
As to `O=C(Nc1ccc(-n2ccc3c(NC(=O)c4ccccc4)ncnc32)cc1)c1cccc(C(F)(F)F)c1`, the growth is 80.6% in assay [1]; 70.8% in assay [2]; 62.9% in [3]; 71.5% in assay [4]; 10.2% in [5]; 81.2% in [6]. Further, the growth in [7] was 45.4%; in assay [8], 32.7%; in [9], 56.2%; in assay [10], 51.9%; in [11], 35.1%; in assay [12], 28.7%. Moreover, the growth is 77.3% in assay [13]; 51.5% in assay [14]; 43.9% in assay [15]; 38.9% in assay [16]; 33.2% in assay [17]; 35.5% in [18]. Besides, the growth in assay [19] was 60.8%; in [20], 30.9%.
